The values below come from PubChem BioAssay AID2314 (National Center for Advancing Translational Sciences (NCATS), 2010).

Structures are written as SMILES. The campaign covered roughly 300,000 compounds. About 37,000 (12%) were called active. The entries come from a sample that favours actives as a whole. Values without a mark were called inactive. No stated cut-off is given here; in the data, active means max response mostly above about 13% (no sharp cut-off); inactive means mostly below about 14%.

This experiment is described as follows: Cycloheximide Counterscreen for Small Molecule Inhibitors of Shiga Toxin. Further: read at 38.3 µM for the half of the compounds with a filed dose; 0% is about no effect. The settings on record: cell reporter, cycloheximide protein synthesis inhibition counterscreen; hits give high values. Background: The purpose of a counterscreen is to sort out artefacts and off-target activity.
With `COc1ccc(CNC(=O)CN(c2ccc(OC)c(Cl)c2)S(=O)(=O)c2ccc(C)cc2)cc1`, the max response was 6.81%.

In the case of `CC(=O)[C@@]12O[C@@H]1C[C@H]1[C@@H]3CC[C@H]4C[C@@H](O)CC[C@]4(C)[C@H]3CC[C@@]12C`, the max response is -5.5%.

As to `CSc1ccc(/C=N\NC(=O)CC(=O)NC(C)C)cc1`, the max response is 1.43%.

On to `Nc1c(Cl)cc(-c2csc(N3CCCC3c3nc4cc(Cl)c(Cl)cc4n3CCOCCO)n2)cc1Cl` (configuration not stated), for which the max response was 2.13%.

Consider `COc1ccc(C)cc1N(C(=O)Cn1nnc(-c2ccc(C)o2)n1)C(C(=O)NC1CCCC1)c1ccncc1` (configuration not stated), for which the max response is -6.77%.

Regarding `Cc1cc(C)nc(NS(=O)(=O)c2ccc(N/C=C\C(=O)c3cccs3)cc2)n1`, the max response is 36.2% (active).

As for `CC(=O)Nc1ccc(NC(=O)CSc2ncnc3c2cnn3Cc2ccccc2)cc1`, the max response is 6%.

As for `Fc1ccccc1COc1ccccc1CNCc1ccncc1`, the max response was -2.19%.

Regarding `CC(C)c1ccc(Cc2nnc(NCCCO)[nH]c2=O)cc1`, the max response is 12.2%.

On to `CCc1c(C)sc(NC(=O)/C=C/c2ccc3c(c2)OCO3)c1C(=O)OC`, for which the max response is 16.3%.

On to `COc1cc(OC)c(NC(=O)C2CCCN2C(=O)OCc2ccccc2)cc1Cl` (configuration not stated), for which the max response is -2.36%.

Take `CC(C)(C)N(Cc1ccccc1)C(=O)COC(=O)CCc1c[nH]c2ccccc12`: the max response was -0.22%.

Take `Cc1cc(C)c2oc(C(=O)Nc3ccc(S(=O)(=O)Nc4nccc(C)n4)cc3)cc(=O)c2c1`: the max response is 5.57%.

Turning to `COc1ccc([C@H]2[C@H](C(C)=O)N3N=Cc4ccccc4C3C23C(=O)OC(C)(C)OC3=O)cc1` (some centres not stated), the max response is 12.2%.

With `CS(=O)(=O)Nc1cccc(C2=NN(S(=O)(=O)c3ccccc3)C(c3cccs3)C2)c1` (configuration not stated), the max response was -3.68%.

As to `Cc1ccc(C2(C(F)(F)F)N=C3Sc4cc(C)cc(C)c4N3C(=O)N2)cc1` (configuration not stated), the max response was 18.6% (active).

For the compound `CC(C)CC(=O)NC(=S)Nc1cc(C(=O)O)ccc1Cl`, the max response is -4.75%.

Take `Cc1ccc(S(=O)(=O)N2CCN(c3ccccc3)CC2)cc1C`: the max response was -2.26%.

Regarding `Cc1cccc(N2CCN(Cc3nc(C4CC4)no3)CC2)n1`, the max response is -2.08%.

Turning to `CCOC(=O)c1ccc(NC(=S)N2CCCC2)cc1`, the max response was 9.83%.

As to `CCNS(=O)(=O)c1ccc(CCC(=O)N2CCN(c3cc(Cl)ccc3C)CC2)cc1`, the max response was -1.74%.

Take `Cn1c(=O)c2ccccc2n(CC(=O)Nc2ccc3c(c2)OCCO3)c1=O`: the max response was -8.73%.

As for `C/C(=N/NC(=O)c1cc(Cl)ccc1O)C12CC3CC(CC(C3)C1)C2`, the max response is 18.4%.

As to `NC(=O)CCC(NS(=O)(=O)c1ccc(Cl)cc1)C(=O)NCc1ccccc1Cl` (configuration not stated), the max response is -1.61%.

On to `Cc1cc(NS(=O)(=O)c2ccc(NC(=O)c3cccnc3)cc2)nc(C)n1`, for which the max response was 1.8%.

With `COc1ccc(C(=O)COC(=O)c2nn(C)c(=O)c3ccccc23)c(OC)c1`, the max response is 4.36%.

With `O=C(Cn1nc(C(=O)O)c2ccccc2c1=O)Nc1ccc(F)cc1`, the max response was 5.62%.

As for `O=C(CNC(=O)c1ccc(-c2ccccc2)cc1)OCc1ccc(Cl)cc1`, the max response is -0.931%.

`O=C1CC(Sc2ncn[nH]2)C(=O)N1c1ccccc1` (configuration not stated): the max response is -3.41%.

For `CN(Cc1nc2ccc(F)cc2[nH]1)Cc1nc(CC2CC2)no1`, the max response is -0.7%.

Take `Cc1cc(/C=C2/NC(=O)NC2=O)c(C)n1-c1cccnc1`: the max response was 7.98%.

`CCn1c(SCC(=O)Nc2ccc3c(c2)OCCO3)nnc1-c1ccncc1`: the max response was 2.74%.

As for `CCOc1ccc2nc(NCCNC(=O)C(C)(C)C)c(C)cc2c1`, the max response was 3.67%.

In the case of `S=c1[nH]c2ccccc2c2ccccc12`, the max response is 1.83%.

For `O=C(Nc1ccccc1C(=O)N1CCCCC1)c1ccco1`, the max response was -0.706%.

Regarding `CC(=O)Nc1ccc(S(=O)(=O)N2CCN(c3ccc([N+](=O)[O-])c(NCCN4CCOCC4)c3)CC2)cc1`, the max response is -3.02%.

With `Cc1ccc(NC(=O)Cn2nnc(C(=O)NCc3ccco3)c2N)c(C)c1`, the max response was 9.89%.

As to `CSc1ccc(S(=O)(=O)N2CCC(C(=O)NCCc3ccccc3)CC2)cc1`, the max response is 0.47%.

Regarding `O=C(COc1ccc(Cl)cc1)Nc1ccccc1CO`, the max response was 19.6% (active).

In the case of `C=CCN(CC=C)S(=O)(=O)c1ccc(C(=O)Nc2sc3c(c2C(N)=O)CCCCC3)cc1`, the max response was 3.07%.

Consider `CCOC(=O)c1ccccc1N1C(=O)C2Sc3[nH]c(=O)sc3C(/C=C/c3ccccc3)C2C1=O` (configuration not stated), for which the max response is -1.12%.

Turning to `COc1ccc(CCNC(=O)CCCCCNC(=O)N2CCn3c2nc2ccccc23)cc1OC`, the max response was -1.5%.

For `Cc1cccc(N2CCN(C(=O)COCc3cc(-c4ccc5c(c4)OCO5)on3)CC2)c1C`, the max response is 13.7%.

With `O=C(NC(=S)Nc1ccc(NC(=O)c2cccs2)cc1)c1ccc([N+](=O)[O-])cc1`, the max response is 0.608%.

In the case of `CS(=O)(=O)c1ccc2nc(NC(=O)c3ccc(Cl)nc3)sc2c1`, the max response is 39.4% (active).

In the case of `CN(c1ccc2nc3ccccc3c(=O)n2n1)C1CCCCC1`, the max response is -12.8%.

For `Cc1cccc(OCCC(=O)Nc2ccccc2C(N)=O)c1`, the max response is 12.6%.

For `Cn1c(SCc2nc3ccccc3s2)nnc1-c1ccc2c(c1)OCO2`, the max response is 39.5% (active).

As for `O=C1CCC([N+](=O)[O-])C(c2ccccc2Br)N1` (configuration not stated), the max response was -3.57%.

For `COc1ccc(NC(=S)N2N=CCC2c2ccccc2)cc1` (configuration not stated), the max response was 36.2% (active).

Turning to `O=C(NCCCc1ccccc1)c1cc(COc2c(F)cccc2F)on1`, the max response was 31.8% (active).

In the case of `Cc1cc(OC(C)C(=O)NC2CC(C)(C)NC(C)(C)C2)c2c(C)cc(=O)oc2c1` (configuration not stated), the max response was 2.41%.

Take `CCN(CC)S(=O)(=O)c1ccc(NC(=O)CN(c2cccc(F)c2)S(C)(=O)=O)cc1`: the max response was -1.18%.

In the case of `COc1cccc(CC2(CO)CCCN(CC3=Cc4cc(OC)ccc4OC3)C2)c1` (configuration not stated), the max response is -0.657%.

As to `CCc1cccc(C)c1NS(=O)(=O)c1cc(Br)cnc1N`, the max response is -7.68%.

On to `CC(=O)N1CCC(C(=O)OCc2ccc(Cl)cc2)(c2ccccc2)CC1`, for which the max response is 1.9%.

For `COc1ccccc1/C=N\Nc1cc(C)nc(-n2nc(C)cc2C)n1`, the max response was -2.45%.

As for `Oc1c(Cl)cc(Cl)cc1/C=N/c1ncn[nH]1`, the max response is -3.31%.

Take `COc1cc(OC)cc(-c2nnc(N(C)C(=O)c3ccncc3)s2)c1`: the max response was -2.59%.

As for `O=C(Cc1ccc(Cl)c(Cl)c1)Nc1ccc(SC(F)F)cc1`, the max response was 32.1% (active).

With `N#Cc1cccc(CN2CCC(=O)N([C@H](CO)c3ccccc3)CC2)c1`, the max response was -0.681%.

Consider `COc1cc(CNC2CCCC2)c(Br)cc1OCc1ccccc1`, for which the max response is 7.1%.

Take `CCN(CC)S(=O)(=O)c1ccc2nc(COC(=O)c3n[nH]c4ccccc34)[nH]c2c1`: the max response was -0.99%.

`CC(=O)[O][Sn]([c]1ccccc1)([c]1ccccc1)[c]1ccccc1`: the max response is -16.7%.

As for `CCCSc1nc2sc3c(c2c(=O)n1-c1ccc(OC)cc1)CCN(C)C3`, the max response was 0.929%.

`O=C(C1CCCN(S(=O)(=O)c2ccccc2)C1)N1CCN(c2ccc(F)cc2)CC1` (configuration not stated): the max response was 8%.

Take `COCc1cc(=O)oc2cc(NS(=O)(=O)c3ccc(C)cc3)ccc12`: the max response was 2.21%.

Turning to `O=C1Nc2ccccc2/C1=C/c1ccnc2ccccc12`, the max response is -4.29%.

Take `CC(CNc1ccc([N+](=O)[O-])cc1)NC(=O)c1ccccc1Br` (configuration not stated): the max response was -2.28%.

Regarding `Fc1ccc(-c2nnc(CSc3nnc(-c4ccc5c(c4)OCO5)o3)o2)cc1`, the max response is 26% (active).

With `Cn1cccc1Cc1nnc(SCC(=O)NCc2ccc3c(c2)OCO3)n1CCc1ccccc1`, the max response is 1.14%.

Regarding `CCCn1nnnc1NCc1ccc(CC)cc1`, the max response is 15.5%.

On to `N#C/C(=C(/O)COC(=O)COc1ccc(Cl)cc1)c1nc2ccccc2[nH]1`, for which the max response is -7.7%.

For `Clc1c(OCCCn2ccnc2)ccc2ccccc12`, the max response was 20.6% (active).

Turning to `COc1ccc2nc(Nc3nc(-c4cc5ccccc5oc4=O)cs3)sc2c1`, the max response is 13.6% (active).

Consider `CN(CC1CCCO1)S(=O)(=O)c1ccc(C(=O)Nc2ccc([N+](=O)[O-])cc2)cc1` (configuration not stated), for which the max response was -2.48%.

Regarding `CC1CCN(C(=S)c2cccc([N+](=O)[O-])c2)CC1`, the max response is -0.525%.

For the compound `CCOC(=O)NN1C(=O)c2ccccc2NC1c1cccc(O)c1` (configuration not stated), the max response was 7.43%.

Regarding `CC(C)(C)C1CCC(C(=O)NCC(c2cccs2)N2CCOCC2)CC1` (configuration not stated), the max response is 1.44%.

With `CN(C)CCN(C(=O)C1=COCCO1)c1nc2ccc(Cl)cc2s1`, the max response was 36.4% (active).

Consider `Cc1cccc(/C=N/NC(=O)CNc2cccc3ccccc23)n1`, for which the max response is 45.5% (active).

For the compound `COc1ccc2c(c1)CCc1c(C(=O)N3CCCC3)noc1-2`, the max response was 36.2% (active).

With `Cc1ccc(OCC(=O)Nc2ccc(C(=O)O)cc2NC(=O)COc2ccc(C)c(C)c2)cc1C`, the max response was 7.55%.

With `Cc1ccc(-c2cc(C(=O)N/N=C/C=C/c3ccccc3)n[nH]2)o1`, the max response is -1.74%.

`S=C(Nc1ccc(Br)cc1Cl)N1CCC2(CC1)OCCO2`: the max response was 20.3% (active).

Take `COc1ccc(C2/C(=C(/O)c3ccc4c(c3)CC(C)O4)C(=O)C(=O)N2Cc2ccncc2)cc1` (configuration not stated): the max response is -3.17%.

`Cc1ccc(C(C)C)c(OCCSc2nc3ccccc3n2CC(=O)O)c1`: the max response was -3.05%.

Take `O=C(CNC(=O)c1ccccc1F)c1ccc(Br)cc1`: the max response is 57.7% (active).

Take `COc1ccc(-c2nonc2NC(=O)c2oc3ccc(F)cc3c2C)cc1OC`: the max response is 4.29%.

With `COc1ccc(CNC(=O)C2CCN(S(=O)(=O)c3ccc(SC)cc3)CC2)cc1`, the max response is 10.4%.

As to `C=CCN(N=Nc1cccc([N+](=O)[O-])c1)c1cccc([N+](=O)[O-])c1`, the max response was -2.01%.

In the case of `CCn1c(SCC(=O)N/N=C/c2ccncc2)nc2ccccc21`, the max response was -1.38%.

Take `CC(C)NC(=O)C(c1ccc(F)cc1)N(C(=O)CCC(=O)Nc1ccccn1)c1ccccc1F` (configuration not stated): the max response was -2.11%.

For `COc1cc(CN(C)Cc2nc3cc(C(F)(F)F)ccc3c(=O)[nH]2)ccc1OC(F)F`, the max response is 1.37%.

Regarding `O=C(Nc1ccc(F)cc1)C1CCCN(S(=O)(=O)c2ccc(-n3cnnn3)cc2)C1` (configuration not stated), the max response is -0.989%.

With `CC(C)c1ccc(/C=C2\NC(=O)NC2=O)cc1`, the max response is 18.8% (active).

`O=C(C1CCC(=O)N(C2CC2)C1)N1CCN(c2ccc(Cl)cc2)CC1` (configuration not stated): the max response is -2.23%.
